Hits are enriched below; roughly 12% of the tested compounds scored in any of these assays.
BAZ2B inh: BAZ2B (human) inhibition; AlphaScreen BAZ2B-H3K14Ac peptide displacement; Potency, µM (series often up to 114 µM), inactives show at the top dose activity change, negative = inhibition, most hits filed as inhibitors; Q9UIF8; 4.4% of 360,000 active; further: on the % scale 0 is the no-effect control and ±100 the full control effect; nearly all actives have a fitted effect of over 60% in size
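BAZ2B 50 nM plus b-H3(5-23)K14Ac 50 nM, PBS pH 7.4/0.01% Tween-20, 30 min RT; compound added (max 110 uM), 30 min RT; streptavidin donor/Ni-chelate acceptor beads 10 ug/mL final, 20 min dark; AlphaScreen read.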
G9a block: blocks human histone lysine methyltransferase G9a | Q96KQ7 | G9a H3K9 monomethylation, AlphaScreen, 2 h | Potency, µM (series often up to 102 µM), without a hit: at the highest dose activity, negative = inhibition, most hits filed as inhibitors | 8.8% of 350,000 active; further: on the % scale 0 is the no-effect control and ±100 the full control effect; nearly all actives have a fitted effect of over 75% in size
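Quantitative HTS format: methyltransferase activity on a biotin-tagged H3K9 peptide is measured by AlphaScreen, using a rabbit anti-monomethyl-H3K9 antibody with streptavidin donor and anti-IgG acceptor beads. Final levels are 20 nM enzyme, 500 nM peptide, 20 uM SAM; 2 h RT.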
Sfp inh: blocks B. subtilis Sfp PPTase activity | Q9F4F7 | Biochemical Sfp PPTase activity, qHTS | Potency, µM, inactives show largest response in the series, negative = inhibition, usual class: inhibitors | 3.5% of 310,000 active | AID 1490;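 further: the enzyme is Sfp with the accession as filed and its product quenches rhodamine fluorescence; 0% = enzyme reaction without inhibitor and -100% = no enzyme wells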
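With Hepes-Na pH 7.6 buffer containing 10 mM MgCl2, Sfp (15 nM) modified BHQ-2-YbbR (12.5 uM) using rhodamine-CoA (5 uM). Two reads 30 minutes apart at 525/598 nm yielded each well's rate.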
JMJD2A Tudor: blocks the human JMJD2A Tudor domain. O75164. 4.4% of 390,000 active. AlphaScreen JMJD2A-Tudor / H3K4me3 peptide binding. Potency, µM (highest dose often 114 µM), without a hit: at the top dose activity change, negative = inhibition, usual class: inhibitors; further: on the % scale 0 is the no-effect control and ±100 the full control effect; nearly all actives have a fitted effect of over 50% in size
L3MBTL1 block: L3MBTL1 (human) inhibition. AID 485360. Potency, µM (top dose mostly 57.1 µM), inactives show at the top dose activity, negative = inhibition, hits mostly inhibitors. AlphaScreen L3MBTL1–H3K9me1 peptide binding. 0.66% of 230,000 active. Q9Y468; further: on the % scale 0 is the no-effect control and ±100 the full control effect; nearly all actives have a fitted effect of over 60% in size
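Displacement of a biotinylated histone H3(1-15) peptide monomethylated at Lys9 (75 nM) from L3MBTL1 (50 nM) was measured by AlphaScreen after a 30 min room-temperature compound incubation; cefsulodin titration served as intraplate control.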
HP1b binding inh: inhibitors of HP1-beta chromodomain binding to methylated histone tails | P83916 | Potency, µM (titrated, usually from 114 µM), for the others: at the top dose activity change, negative = inhibition, most hits filed as inhibitors | AID 540317 | 0.56% of 390,000 active | AlphaScreen HP1-beta / biotin-H3K9me3 peptide binding; further: nearly all actives have a fitted effect of over 70% in size
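AlphaScreen: HP1-beta (50 nM) preformed 30 min with biotin-H3(1-18)K9me3 peptide (50 nM) in PBS pH 7.4, 0.01% Tween-20. Compound added for 30 min at RT, then streptavidin donor/nickel chelate acceptor beads (10 ug/mL) for 30 min.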
* marks the source's active call; other numbers are inactive results; ? = inconclusive; / = no result given; [ ] = another dose, or the depositor's remark. The call rests on the fitted dose curve; in most records, active means well fitted curve in the direction sought with a large enough effect; inconclusive means small, poorly fitted or top-dose-only effect, or another doubt; inactive means no such curve, though single readings can be large; an effect the other way counts as inactive or inconclusive. Potency means the concentration at half of the fitted maximal effect.

SMILES | BAZ2B inh | G9a block | Sfp inh | JMJD2A Tudor | L3MBTL1 block | HP1b binding inh
Cn1c(=O)c(-c2cccs2)nc2cnc(Oc3ccccc3)nc21 | / | -1.3%[12.7 µM] | 9.2% | / | / | /
Cc1csc(NC(=O)NCC2CCCC(CNC(=O)Nc3nc(C)cs3)C2)n1 (configuration not stated) | -29.8% | 14.1µM* | -8.6% | -28.7% | / | 1.1%
Cc1ccc2c(=O)cc(C(=O)Nc3sc4c(c3C(=O)NCc3ccccc3)CCCC4)oc2c1C | -10.3% | -3.2%[59 µM] | / | -20.8% | / | 24.6%
COc1cc(/C=N/N2CCOCC2)ccc1OCc1ccccc1 | ? | -5.5% | 8.7% | ? | / | -31.4%
Cc1ccc(-c2nc(S(=O)(=O)c3ccc(F)cc3)c(N3CCN(c4ccccc4)CC3)o2)cc1 | ? | -16.9%[59 µM] | / | -17.4% | / | -0.9%
CSc1nc(O)c(C(c2cccc([N+](=O)[O-])c2)c2c(O)nc(SC)[nH]c2=O)c(=O)[nH]1 | ? | 28.2µM* | -6.2% | -14.5% | 0.7% | 37.1%
CCCN(CCC)CCNC(=O)Cn1ncc2c([nH]c3ccc(C)cc32)c1=O | 11.2%[57.1 µM] | -0.9%[59 µM] | / | 0.6% | / | 45.1%
Cc1cc2c(s1)c1cnn(Cc3ccc(C#N)cc3)c(=O)c1n2C | / | / | / | -2.7% | / | /
CCCCCCCC(=O)OC(CN1CCCCC1)CN1CCCC1=O (configuration not stated) | -0.2% | 11.2µM* | 7.9% | -3.5% | / | 8.9%
CCn1nc(C)cc1C(=O)N(C)C1CCCN(Cc2ccccc2F)C1 (configuration not stated) | 0.7% | 86.4% | 25.3% | -11.7% | / | 42.9%
Cc1cc(NCCN2CCOCC2)c2ccc3ccccc3c2n1 | -13.6% | -9.8%[12.7 µM] | 20.0% | -25.1% | 7.6% | 39.5%
CC1(C)CC(=O)C(C(c2ccc(Br)cc2)C2C(=O)CC(C)(C)CC2=O)C(=O)C1 | 3.8% | 44.7µM* | 2.8% | -24.7% | -0.9% | 40.7%
Cc1nc2c(C(=O)NCCC(C)C)cnn2c(C)c1Cc1c(F)cccc1Cl | 22.0% | ? | / | 4.6% | / | 46.7%
Cc1ccc(C(=O)N2Cc3ccccc3CC2C(=O)O)cc1 (configuration not stated) | -26.2% | 35.5µM* | 19.8% | ? | 0.7% | 25.1%
COc1ccc(Nc2oc(-c3ccc(COc4cccc(C)c4)o3)nc2C#N)cc1 | -7.8% | -6.0%[59 µM] | / | -13.2% | / | 31.5%
O=c1cc(-c2ccccc2)c2c([nH]1)CCCC2 | -6.2% | ? | 7.0% | -10.8% | -2.2% | 6.4%
O=C(O)c1c2c(nc3ccccc13)/C(=C/c1ccc(O)cc1)CCC2 | -0.5% | -6.8% | 12.4% | -13.7% | 10.2% | 27.0%
Cc1cccc(C)c1NC(=O)CSc1nnc(NC(=O)c2ccccc2C(=O)O)s1 | -14.9% | 50.1µM* | 16.8% | -2.0% | 0.2% | 12.3%
CCOC(=O)Cc1nnc(NC(=O)C2CCCCC2)s1 | -27.2% | -1.8% | 18.0% | 9.6% | -0.5% | 41.9%
O=C(c1ccco1)N1CCN(Cc2nnnn2CC2CCCO2)CC1 (configuration not stated) | -30.3% | ? | -5.7% | 28.2µM* | -4.4% | 40.1%
Cn1cc([N+](=O)[O-])c(C(=O)NNC(=O)c2ccc([N+](=O)[O-])cc2)n1 | -11.1% | 44.7µM* | 15.5% | ? | 20.3% | ?
COc1ccc(C(=O)NC(=S)Nc2ccc3c(c2)Cc2ccccc2-3)cc1 | 2.9% | ? | 44.7µM* | -34.2% | / | -5.1%
CCCc1ccccc1OCCNC(C)=O | -5.0% | -6.7%[59 µM] | 4.9% | 15.8µM* | 0.0% | -10.6%
O=C(c1cccc(-n2cccc2)c1)N1CCN(S(=O)(=O)c2ccccc2)CC1 | 8.91µM* | 5.0%[2.33 µM] | / | 5.62µM* | 4.47µM* | 12.6µM*
CC12CCC(=O)N1C(C(=O)O)Cc1c2[nH]c2ccccc12 (configuration not stated) | -34.8% | ? | -1.6% | 79.4µM* | 6.9% | 28.9%
SMILES | BAZ2B inh | G9a block | Sfp inh | JMJD2A Tudor | L3MBTL1 block | HP1b binding inh
Cc1cc(NC(c2ccc(Cl)cc2)c2ccc3cccnc3c2O)no1 (configuration not stated) | 44.7µM* | 23.2%[59 µM] | 5.7% | ? | / | 23.5%
CN1CCN(c2ncc3nc(-c4ccc(Cl)cc4)c(=O)n(C)c3n2)CC1 | / | 3.4%[0.501 µM] | -4.7% | / | / | /
O=C(NC1CCCCCC1)C(=O)NC1CC1 | ? | / | 4.2% | -2.1% | 5.5% | 46.1%
CCCCC(=O)Nc1cccc(-c2nc3ccccc3s2)c1 | 2.4% | ? | / | -4.6% | / | 18.5%
O=C(COC(=O)C12CC3CC(CC(C3)C1)C2)Nc1ccc2[nH]c(=O)[nH]c2c1 | -27.2% | 7.9% | 2.4% | -10.3% | / | 31.6%
COc1cc(CNCc2cccc3ccccc23)cc(OC)c1 | 50.1µM* | 50.1µM* | -9.6% | 25.1µM* | 0.5% | 11.2%
Nc1ccc(N(c2ccccc2)c2ccc(N)cc2)cc1 | 25.1µM* | 1.26µM* | -13.2% | 15.8µM* | ? | 39.8µM*
CC(C)(C)c1cc(C(c2cccnc2)N2CCN(CCO)CC2)cc(C(C)(C)C)c1O (configuration not stated) | 50.1µM* | 10µM* | 20µM* | 31.6µM* | / | ?
CCOC(=O)N1CCN(CC(=O)c2ccc3c(c2)CCN3C(C)=O)CC1 | -0.9% | 31.6µM* | -24.4% | -22.5% | / | 31.1%
CCOc1cc(C(=O)NCc2ccc(C)cc2)ccc1OCC(=O)N1CCOCC1 | / | 9.5% | 11.3% | 2.1% | 2.2% | 11.6%
COc1cc(-c2nnc(SCCOc3ccc(Cl)cc3)o2)cc(OC)c1OC | -23.9% | -34.1%[59 µM] | / | -10.6% | / | 46.9%
Cc1ccc(/C=C/C(=O)Nc2cc(=O)n(C)c(=O)n2C)o1 | -5.3% | 3.98µM* | -81.2% | ? | 2.8% | -29.5%
COc1ccc(-c2ccc(CCC(=O)O)n2CC(C)C)cc1 | ? | ? | ? | -26.3% | / | 20.0%
CCC(=O)N1c2ccc(S(=O)(=O)CCC(=O)NCc3ccc(OC)cc3)cc2CC1C (configuration not stated) | / | ? | / | -22.7% | / | 34.1%
CCOC(=O)c1c(C)[nH]c(N=Nc2cccc(C)c2)c1C | 25.1µM* | ? | -10.4% | 25.1µM* | / | ?
C=CCOc1ccc(C(c2c(O)nc(SC)[nH]c2=O)c2c(O)nc(SC)[nH]c2=O)cc1 | / | / | / | -3.5% | / | 10.5%
Clc1ccccc1-c1nn2c(COc3ccccc3)nnc2s1 | 19.9% | ? | ? | -3.2% | / | -16.0%
Cc1cc2nc3c(=O)n(CCc4ccccc4)c(=O)[nH]c3nc2cc1N | -11.7% | -3.9% | 7.94µM* | -18.6% | / | 14.2%
CCN(CC)c1ccc(NC(=O)CCc2c(C)nc3ncnn3c2C)c(C)c1 | -16.6% | 17.8µM* | / | -16.8% | / | 15.5%
CCn1cnc2c(Nc3ccc(Cc4cccnc4)cc3)nc(C#N)nc21 | / | / | / | -23.3% | / | /
